We go through ten compounds from PubChem BioAssay (Tox21).

Unmarked numbers belong to inactive results. Inconclusive results are not listed. The source made the active and inactive calls. Unless noted, calls come from the whole dose curve.

Experiment [1] is described as follows: Nuclear factor erythroid 2-related factor 2/antioxidant responsive element (Nrf2/ARE) small molecule agonists: qHTS cell viability counter screen in human keratinocytes (AID 1919968; active = well fitted curve in the direction sought with a large enough effect in the repeat runs; an effect the other way counts as inactive or inconclusive; note: nearly all actives have a fitted effect of over 55% in size). In short, it runs like this: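 Cytotoxicity was multiplexed with the Nrf2/ARE luciferase assay in the same wells. Stably transfected HaCaT keratinocytes were treated with test compounds for 23 h at 37 C. Cell viability was then measured by CellTiter-Fluor fluorescence.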

Experiment [2] in a line: Nuclear factor erythroid 2-related factor 2/antioxidant responsive element (Nrf2/ARE) small molecule agonists: luciferase reporter gene qHTS assay in human keratinocytes (AID 1919969). Note: nearly all actives have a fitted effect of over 35% in size. Note: potency is the fitted concentration of half-maximal effect. On the technique in general: A reporter such as luciferase makes a cellular process visible.
In experiment [3] the target is Gonadotropin-releasing hormone receptor (Homo sapiens) (UniProt P30968). The experiment can be described thus: Human gonadotropin-releasing hormone receptor (GnRHR) small molecule agonists, calcium flux assay in GnRHR-HEK293 cells (AID 1920063). Note: nearly all actives have a fitted effect of over 35% in size. The method, boiled down: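 Agonist activity was measured as intracellular calcium flux in HEK293 cells engineered to stably express human GnRHR. After dye loading for 1 hour at 37 C, compounds in DMSO were added and fluorescence was followed for 3 minutes.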

Experiment [4] concerns the target KiSS-1 receptor (Homo sapiens) (UniProt Q969F8). The experiment can be described thus: Human kisspeptin (KISS1R) small molecule agonists, calcium flux assay in KISS1R-HEK293 cells (AID 1920064; active = well fitted curve in the direction sought with a large enough effect in the repeat runs; an effect the other way counts as inactive or inconclusive). The method, boiled down:
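Agonist activity is monitored as intracellular calcium rise in engineered HEK293 cells carrying human KISS1R. Cells are dye-loaded for 1 h at 37 C before compound addition, and fluorescence is recorded for 3 min.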
A general note: Calcium assays in cells follow changes in intracellular calcium, usually with a dye or a luminescent sensor.

The nature of experiment [5]: G protein-coupled receptor (GPCR) small molecule agonists, calcium flux assay: HEK293 wild type cell line counter screen (AID 1920065). In short, it runs like this:
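Seed cells, incubate 18 h (37 C, 5% CO2); add calcium dye, 1 h at 37 C; pin-transfer compounds, ATP control or DMSO; read fluorescence 480/540 nm each second for 3 min.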

The nature of experiment [6]: p53 small molecule agonists, cell-based qHTS assay with human liver microsomes (AID 1963577).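 Note: p53 response element beta-lactamase reporter cells with liver microsomes plus NADPH.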 The method, boiled down:
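With metabolic activation: human liver microsomes (0.5 mg/mL final) plus NADPH (0.5 mg/mL final) added alongside compounds to p53RE-bla cells; 16 h 37 C exposure; beta-lactamase read by LiveBLAzer fluorescence.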

Experiment [7] in a line: p53 small molecule agonists, cell-based qHTS assay with rat liver microsomes (AID 1963578). The method, boiled down: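 Metabolic activation by rat liver microsomes and NADPH, each 0.5 mg/mL final, added right after compounds to p53RE-bla reporter cells (4,000/well, plated 5 h earlier). 16 h at 37 C, then LiveBLAzer substrate for 2 h at room temperature in the dark; fluorescence read-out.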

Experiment [8] can be described thus: p53 small molecule agonists, cell-based qHTS assay with human liver microsomes: qHTS cell viability counter screen (AID 1963579). Note: nearly all actives have a fitted effect of over 45% in size. In short, it runs like this:
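Metabolic activation used human liver microsomes and NADPH, both 0.5 mg/mL final, over 16 hours at 37 C on p53RE-bla cells (4,000/well). Cytotoxicity measured by CellTiter-Glo luminescence, 30 min at room temperature.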
For orientation: In qHTS, concentration-response curves come from the screen itself.

Experiment [9] is described as follows: p53 small molecule agonists, cell-based qHTS assay with rat liver microsomes: qHTS cell viability counter screen (AID 1963580). Note: nearly all actives have a fitted effect of over 45% in size. The method, boiled down: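 Rat liver microsome (0.5 mg/mL final) and NADPH (0.5 mg/mL final) co-incubation with compounds for 16 h at 37 C on HCT-116 p53RE-bla cells; cytotoxicity taken from intracellular ATP luminescence.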
Experiment [10] in a line: p53 small molecule agonists, cell-based qHTS assay: qHTS cell viability counter screen (AID 1963581). Note: nearly all actives have a fitted effect of over 45% in size. In short, it runs like this: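 Viability was counter-screened in parallel with the p53 agonist reporter by measuring intracellular ATP luminescence in the same HCT-116 p53RE-bla wells after 16 h compound treatment at 37 C.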
A short description of experiment [11]: p53 small molecule agonists, cell-based qHTS assay (AID 1963582; active = well fitted activation curve with a large enough effect in the signal ratio in the repeat runs, not every such curve was filed as active; the % refers to the signal ratio). In short, it runs like this:
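Cells carrying a p53-responsive bla reporter are treated with test compounds for 16 h at 37 C; beta-lactamase activity is then detected with LiveBLAzer B/G FRET substrate after 2 h at room temperature.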

The target of experiment [12] is 5-hydroxytryptamine receptor 2A (Homo sapiens) (UniProt P28223). The experiment can be described thus: 5-hydroxytryptamine receptor 2A (HTR2A) small molecule antagonists, cell-based qHTS assay (AID 1963586). Note: nearly all actives have a fitted effect of over 45% in size. In short, it runs like this:
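CHO cells stably expressing human HTR2A were plated for 18 h at 37 C, then loaded with calcium dye for 1 h. Compounds were preincubated 5 min at room temperature before DOI (4 nM solution) was added. Kinetic fluorescence was read for 3 min.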

For experiment [13] the target is unchanged. The experiment in a line: 5-hydroxytryptamine receptor 2A (HTR2A) small molecule agonists, cell-based qHTS assay (AID 1963587). Note: nearly all actives have a fitted effect of over 30% in size. In short, it runs like this: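 Kinetic calcium-flux fluorescence (2 min, 1 sec intervals) after compound addition in agonist mode. HTR2A-CHO cells were cultured 18 h, then dye-loaded 1 h at 37 C.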
The target in experiment [14] is Muscarinic acetylcholine receptor M1 (Homo sapiens) (UniProt P11229). The experiment in a line: Cholinergic receptor muscarinic 1 (CHRM1) small molecule antagonists, cell-based qHTS assay (AID 1963588). Note: nearly all actives have a fitted effect of over 40% in size. In short, it runs like this:
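Compounds were tested at 15 concentrations in three independent runs. Dye-loaded CHRM1-CHO cells were exposed 5 min at room temperature before stimulation by acetylcholine added at 50nM. Intracellular calcium was read kinetically on FDSS for 3 min.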

Experiment [15] has the same target. The experiment can be described thus: Cholinergic receptor muscarinic 1 (CHRM1) small molecule agonists, cell-based qHTS assay (AID 1963589). Note: nearly all actives have a fitted effect of over 35% in size. The method, boiled down: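 Cells were plated and incubated 18 h at 37 C/5% CO2, loaded with calcium dye for 1 h at 37 C, then treated with compounds in DMSO. Fluorescence was recorded kinetically at 1 sec intervals.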
Experiment [16] in a line: cAMP Responsive Elements (CRE) small molecule agonists, cell-based qHTS assay (AID 1963590). In short, it runs like this: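 Cells carrying a CRE-driven beta-lactamase reporter (HEK 293T) are seeded, incubated overnight (18 h), and treated with test compounds for 3 h at 37 C; reporter activity is then detected with a FRET substrate after 2 h at room temperature.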
Experiment [17] is described as follows: cAMP Responsive Elements (CRE) small molecule antagonists, cell-based qHTS assay (AID 1963591; active = well fitted inhibition curve with a large enough effect in the signal ratio in the repeat runs, not every such curve was filed as active; the % refers to the signal ratio). In short, it runs like this:
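Cells (CRE-bla HEK 293T, DMEM with 10% dialyzed FBS and 25 mM HEPES) are seeded and incubated 18 h. Compounds are added with NKH477 agonist at 0.25 uM final for 3 h, then FRET substrate for 2 h.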

The target of experiment [18] is D(2) dopamine receptor (Homo sapiens) (UniProt P14416). The experiment can be described thus: Dopamine D2 receptor (DRD2) small molecule agonists, cell-based qHTS assay (AID 1963594). Note: nearly all actives have a fitted effect of over 35% in size. The method, boiled down: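 cAMP accumulation in DRD2-HEK293 cells measured by HTRF after 1 h detection; compounds added 10 min before NKH477 (200nM […]) forskolin-analogue stimulation, 30 min at room temperature, with Ro20-1724 present at 0.1 mM final.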

Experiment [19] has the same target. The experiment can be described thus: Dopamine D2 receptor (DRD2) small molecule antagonists, cell-based qHTS assay (AID 1963595; active = well fitted inhibition curve with a large enough effect in the signal ratio in the repeat runs, with a control signal flat; the % refers to the signal ratio). The method, boiled down:
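In this cell-based antagonist screen, compounds act for 10 min at room temperature before a 30 min challenge with 12 nM quinpirole and 200 nM NKH477. cAMP is quantified by HTRF competition in DRD2-HEK293 cells containing 0.1 mM Ro20-1724.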

Experiment [20] addresses Beta-2 adrenergic receptor (Homo sapiens) (UniProt P07550). The experiment can be described thus: Adrenergic beta2 receptor (ADRB2) small molecule antagonists, cell-based qHTS assay (AID 1963592). Note: series mostly up to about 92 µM; nearly all actives have a fitted effect of over 50% in size. The method, boiled down: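 Assay format: CHO-ADRB2 cells, 18-20hr seeding at 37C/5% CO2, then compound plus 1nM isoproterenol agonist mix for 0.5hr RT. Homogeneous time-resolved fluorescence cAMP detection after 1hr, expressed as 665/615 nm ratio.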

Chain of D(2) dopamine receptor (Homo sapiens) (P14416 whole entry, looked up): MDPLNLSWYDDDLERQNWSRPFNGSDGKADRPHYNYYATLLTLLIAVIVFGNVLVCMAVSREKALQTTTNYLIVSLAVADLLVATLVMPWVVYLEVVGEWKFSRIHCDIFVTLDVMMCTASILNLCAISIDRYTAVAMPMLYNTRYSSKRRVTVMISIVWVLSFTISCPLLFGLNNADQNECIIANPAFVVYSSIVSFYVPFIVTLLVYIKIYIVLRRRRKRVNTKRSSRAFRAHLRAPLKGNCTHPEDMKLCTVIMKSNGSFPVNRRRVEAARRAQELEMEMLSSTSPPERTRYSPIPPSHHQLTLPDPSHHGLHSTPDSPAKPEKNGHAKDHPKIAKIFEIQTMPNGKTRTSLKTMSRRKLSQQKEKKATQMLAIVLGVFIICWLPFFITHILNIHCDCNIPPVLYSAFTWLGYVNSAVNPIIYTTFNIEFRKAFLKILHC
Chain of 5-hydroxytryptamine receptor 2A (Homo sapiens) (P28223 whole entry, looked up): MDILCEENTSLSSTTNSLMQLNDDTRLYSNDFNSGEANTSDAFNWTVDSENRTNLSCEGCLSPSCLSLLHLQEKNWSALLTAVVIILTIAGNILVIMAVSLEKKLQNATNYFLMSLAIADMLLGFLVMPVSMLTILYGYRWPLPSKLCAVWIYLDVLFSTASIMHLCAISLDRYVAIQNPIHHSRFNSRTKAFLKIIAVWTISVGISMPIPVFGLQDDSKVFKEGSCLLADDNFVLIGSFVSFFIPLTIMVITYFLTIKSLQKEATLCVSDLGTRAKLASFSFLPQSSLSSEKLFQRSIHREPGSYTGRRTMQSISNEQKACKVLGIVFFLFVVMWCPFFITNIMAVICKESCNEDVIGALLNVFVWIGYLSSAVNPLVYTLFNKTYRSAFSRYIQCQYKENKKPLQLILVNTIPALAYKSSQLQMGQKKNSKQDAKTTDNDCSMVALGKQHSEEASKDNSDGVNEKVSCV
Chain of KiSS-1 receptor (Homo sapiens) (Q969F8 whole entry, looked up): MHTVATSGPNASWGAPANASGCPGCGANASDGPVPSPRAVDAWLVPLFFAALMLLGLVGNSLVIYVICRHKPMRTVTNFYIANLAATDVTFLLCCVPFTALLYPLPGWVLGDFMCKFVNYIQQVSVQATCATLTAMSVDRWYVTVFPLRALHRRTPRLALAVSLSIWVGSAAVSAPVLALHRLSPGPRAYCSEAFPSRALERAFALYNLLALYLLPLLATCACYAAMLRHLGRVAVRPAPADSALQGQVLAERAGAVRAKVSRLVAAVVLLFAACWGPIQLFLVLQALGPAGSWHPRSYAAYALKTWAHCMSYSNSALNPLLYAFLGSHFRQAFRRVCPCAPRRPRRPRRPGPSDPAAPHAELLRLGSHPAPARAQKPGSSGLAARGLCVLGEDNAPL
Chain of Muscarinic acetylcholine receptor M1 (Homo sapiens) (P11229 whole entry, looked up): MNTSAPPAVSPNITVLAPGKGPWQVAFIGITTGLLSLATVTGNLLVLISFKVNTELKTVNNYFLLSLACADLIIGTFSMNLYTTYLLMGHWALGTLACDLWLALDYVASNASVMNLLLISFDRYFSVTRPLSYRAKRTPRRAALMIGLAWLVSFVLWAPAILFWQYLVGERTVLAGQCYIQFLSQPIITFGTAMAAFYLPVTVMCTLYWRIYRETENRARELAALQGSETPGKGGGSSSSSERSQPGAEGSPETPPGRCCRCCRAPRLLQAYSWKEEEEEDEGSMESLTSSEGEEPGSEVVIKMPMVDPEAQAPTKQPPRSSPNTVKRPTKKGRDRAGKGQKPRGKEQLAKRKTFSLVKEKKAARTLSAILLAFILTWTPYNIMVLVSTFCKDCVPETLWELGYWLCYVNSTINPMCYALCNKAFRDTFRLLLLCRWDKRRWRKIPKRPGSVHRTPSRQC
Chain of Gonadotropin-releasing hormone receptor (Homo sapiens) (P30968 whole entry, looked up): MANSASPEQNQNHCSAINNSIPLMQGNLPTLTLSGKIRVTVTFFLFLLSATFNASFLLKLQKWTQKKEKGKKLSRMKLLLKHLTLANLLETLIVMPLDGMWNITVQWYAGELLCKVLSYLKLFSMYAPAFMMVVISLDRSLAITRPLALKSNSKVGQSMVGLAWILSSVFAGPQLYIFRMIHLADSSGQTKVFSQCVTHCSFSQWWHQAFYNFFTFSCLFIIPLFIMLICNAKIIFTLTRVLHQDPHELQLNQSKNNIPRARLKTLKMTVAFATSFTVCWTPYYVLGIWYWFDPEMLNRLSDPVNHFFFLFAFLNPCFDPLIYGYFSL
Chain of Beta-2 adrenergic receptor (Homo sapiens) (P07550 whole entry, looked up): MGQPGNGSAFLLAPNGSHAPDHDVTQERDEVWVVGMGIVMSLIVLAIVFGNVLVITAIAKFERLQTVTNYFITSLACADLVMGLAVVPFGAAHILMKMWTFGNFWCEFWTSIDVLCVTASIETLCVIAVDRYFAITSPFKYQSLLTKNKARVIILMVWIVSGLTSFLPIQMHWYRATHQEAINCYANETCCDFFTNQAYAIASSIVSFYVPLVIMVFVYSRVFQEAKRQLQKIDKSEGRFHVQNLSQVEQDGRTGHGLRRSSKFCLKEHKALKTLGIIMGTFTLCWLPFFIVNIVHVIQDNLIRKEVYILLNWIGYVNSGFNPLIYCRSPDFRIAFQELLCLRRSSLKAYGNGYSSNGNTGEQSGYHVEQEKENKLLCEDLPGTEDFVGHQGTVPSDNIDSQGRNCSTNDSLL

`CCCC=O`: the Potency entry in [1], in [2], in experiment [3], in experiment [4], in [5] and in experiment [6] was “inactive” throughout. The Potency entry in [7], in experiment [8], in [9], in experiment [10], in experiment [11] and in [12] was “inactive” each time. Also, the Potency entry in experiment [13], in experiment [14], in experiment [15], in [16], in experiment [17] and in experiment [18] was “inactive” throughout.

For `CC12CCC(C1)C(C)(C)C2O` (stereo unspecified), the Potency entry in experiment [1], in [2], in [3], in experiment [4], in [5] and in [6] was “inactive” throughout. Also, the Potency result in experiment [7], in experiment [8], in experiment [9], in [10], in experiment [11] and in experiment [12] was “inactive” in each case. In addition, the Potency result in experiment [13], in [14], in [15], in experiment [16], in experiment [17] and in experiment [18] was “inactive” each time. Further, in experiment [19], the Potency result is “inactive”.

For the compound `CC(CCC(=O)O)C(=O)O` (stereo unspecified), the Potency entry in [1], in [2], in experiment [3], in experiment [4], in [5] and in experiment [6] was “inactive” throughout. Further, the Potency result in [7], in [8], in [9], in experiment [10], in experiment [11] and in experiment [12] was “inactive” throughout. Also, the Potency result in experiment [13], in experiment [14], in [15], in experiment [16], in [17] and in experiment [18] was “inactive” each time. The Potency result in experiment [19] was “inactive”.

For `O=C1NCCN1CCO`, the Potency result in [1], in [2], in experiment [3], in experiment [4], in experiment [5] and in [6] was “inactive” in each case. Besides, the Potency result in experiment [7], in experiment [8], in [9], in experiment [10], in [11] and in experiment [12] was “inactive” in each case. In addition, the Potency result in [13], in [14], in experiment [15], in experiment [16], in experiment [17] and in experiment [18] was “inactive” throughout. Also, the Potency entry in experiment [19] is “inactive”.

`Fc1ccccc1-c1ccccc1`: the Potency entry in [1], in experiment [2], in [3], in [4], in experiment [5] and in [6] was “inactive” in each case. The Potency entry in experiment [7], in [8], in experiment [9], in experiment [10], in experiment [11] and in [12] was “inactive” throughout. Also, the Potency entry in experiment [13], in experiment [14], in experiment [15], in experiment [16], in experiment [17] and in [20] was “inactive” in each case. Moreover, the Potency entry in [18] and in experiment [19] was “inactive” each time.

As to `N#CC1(O)CCCCC1`, the Potency result in [1], in [3], in [4], in experiment [5], in experiment [6] and in [7] was “inactive” each time. Also, the Potency result in experiment [8], in experiment [9], in [10], in [11], in experiment [12] and in experiment [13] was “inactive” in each case. Further, the Potency entry in experiment [14], in [15], in experiment [16], in [17], in experiment [18] and in experiment [19] was “inactive” throughout. Also, the Potency in experiment [2] is 61.6 µM (active).

With `O=C(O[C@@H](C(=O)O)[C@@H](OC(=O)c1ccccc1)C(=O)O)c1ccccc1`, the Potency entry in experiment [1], in [2], in experiment [3], in [4], in [5] and in experiment [6] was “inactive” in each case. Besides, the Potency result in experiment [7], in experiment [8], in [9], in experiment [10], in experiment [11] and in [12] was “inactive” throughout. Also, the Potency result in experiment [13], in [14], in [15], in [16], in [17] and in experiment [20] was “inactive” throughout. In addition, the Potency result in experiment [19] is “inactive”.

Regarding `O=C1CC[C@H](C(=O)N2CCCCC2)N1`, the Potency result in experiment [1], in [2], in experiment [3], in [4], in [5] and in experiment [6] was “inactive” each time. For the same compound, the Potency entry in experiment [7], in experiment [8], in experiment [9], in experiment [10], in experiment [11] and in [12] was “inactive” in each case. The Potency result in experiment [13], in experiment [14], in experiment [15], in experiment [16], in [17] and in [20] was “inactive” each time. In addition, the Potency result in [19] is “inactive”.

On to `C1CCCC1`, for which the Potency result in [1], in experiment [2], in [3], in experiment [4], in experiment [5] and in experiment [6] was “inactive” in each case. For the same compound, the Potency result in experiment [7], in experiment [8], in experiment [9], in experiment [10], in [11] and in [12] was “inactive” throughout. Also, the Potency entry in experiment [13], in experiment [14], in experiment [15], in experiment [16], in [17] and in experiment [20] was “inactive” in each case. Also, the Potency result in experiment [18] and in experiment [19] was “inactive” in each case.

Regarding `CC(C)(C)OC=O`, the Potency result in experiment [1], in [2], in experiment [3], in experiment [4], in [5] and in experiment [6] was “inactive” each time. Further, the Potency result in experiment [7], in [8], in experiment [9], in experiment [10], in experiment [11] and in [12] was “inactive” each time. Moreover, the Potency result in [13], in experiment [14], in [15], in experiment [16], in experiment [17] and in [18] was “inactive” throughout. Moreover, in experiment [19], the Potency entry was “inactive”.
